# Records with an inconclusive call do not appear. Where a call stands in place of a potency, no number is given. Calls of active or inactive are those of the source. Calls follow the shape of the dose curve; as a rule, active = well fitted inhibition curve with a large enough effect; inconclusive = small, poorly fitted or top-dose-only effect, or effect the other way; inactive = no such curve, though single readings can be large or run the other way.
# Assay: Concentration response confirmation VP16 counterscreen for inhibitors of ROR gamma transcriptional activity; also: nearly all actives have a fitted effect of over 70% in size
# Conditions: Drosophila S2 Gal4-VP16 UAS-luciferase, luminescence, 20 h; series mostly up to 46.1 µM
# Source text: NIH Molecular Libraries Probe Production Network [MLPCN] NIH Chemical Genomics Center [NCGC] MLPCN Grant: R03 DA026211-01 Assay Provider: Dan Littman, New York University Assay Overview: The retinoic acid-related orphan receptor (ROR) gamma is a transcription factor that has a central role in the differentiation of Th17 cells, a subset of T helper cells that secrete the inflammatory cytokines IL-17, IL-17F, and IL-22. Th17 cells have been implicated in graft versus host disease, autoimmune disease and asthma. ROR gamma is induced in naive T helper cells in the presence of TGF-beta combined with IL-6, IL-21, or IL-23, and thereafter directs the expression of the Th17 lineage cytokines. To identify nonspecific inhibitors, a Drosophila Schneider cell line was stably transfected with two vectors: a gene expressing a fusion of the Gal4 DNA binding domain and the transactivation domain of the viral transcription factor VP16, under the control of the metallothionine promoter and a Photinus luciferase reporter regulated by the Gal4 binding site enhancer, UAS. […] Small molecule inhibitors that inhibit components common to the RORgt and VP16 assays, such as the Gal4 DNA binding domain or the UAS luciferase reporter, will be active in both assays and thus scored as nonspecific.
# Assay Protocol Summary: For screening, 600 cells in 4 uL/well were dispensed into white solid 1536-well plates (Grenier) using a solenoid-based dispenser. Following transfer of 23 nL compound or DMSO vehicle by a pin tool, the plates were incubated 1 hr at ambient temperature, and 1 uL/well copper sulfate (700 uM final concentration) was added. The plates were centrifuged 15 s at 1000 RPM and incubated 20 hr at ambient temperature. After addition of 1.5 uL Photinus luciferase detection reagent, the plates were incubated 10 min at ambient temperature and then read by an ViewLux (Perkin Elmer) to detect luminescence.
# Potency is read from the fitted curve at half-maximal effect.
row,SMILES,Potency
1,COc1ccc(OC)c(NC(=S)N(CCc2c(C)[nH]c3ccccc23)Cc2cccs2)c1,inactive
2,CCN1CCCc2cc(CN(CCN3CCOCC3)C(=S)Nc3ccc(C)cc3)ccc21,11.2 µM (active)
3,COC1CCCCC1Nc1cc(C)ccc1C (stereo not given),inactive
4,CCC(C)NC(=O)CSc1nnc(-c2cc(-c3ccc(C)cc3)nc3ccccc23)n1N (stereo not given),inactive
5,Cc1oc(-c2ccccc2Cl)nc1CSCC(=O)O,7.91 µM (active)
6,CCOC(=O)[C@@H]1[C@H]2COc3cc(OC)ccc3[C@@H]2N2C(=O)N(c3ccc(C)cc3)C(=O)[C@@]12C,inactive
7,COc1ccc(C(=O)/C=C/c2ccc(OC)cc2OC)c(O)c1,inactive
8,CCOc1cc(C)c(S(=O)(=O)NC2CCCCC2)cc1C,inactive
9,O=C(CN1CCCCCC1)Nc1ccc(S(=O)(=O)N2CCOCC2)cc1,inactive
10,COc1cccc(CNS(=O)(=O)c2ccc3c(c2)CCN3C(=O)C2CC2)c1,inactive
11,O=C(c1cc(-c2ccc(Cl)cc2)n[nH]1)N1CCc2ccccc2C1,inactive
12,O=C(O)c1ccc(/C=N/n2cc(-c3ccccc3)[nH]c2=S)cc1,inactive
13,COc1ccc(-c2cc(-c3nnc(COC(=O)c4ccncc4)o3)c3ccccc3n2)cc1OC,inactive
14,CC(=O)c1cccc(N(CC(=O)Nc2ccccc2C(=O)N2CCCC2)S(C)(=O)=O)c1,inactive
15,CCOC(=O)[C@@H]1[C@H]2COc3ccc(Br)cc3[C@@H]2N2C(=O)N(c3ccccc3)C(=O)[C@@]12C,inactive
16,CCN1CCN(CCC(=O)Nc2ccccc2)CC1,inactive
17,CCCCCCn1ccc(=N)cc1,11.2 µM (active)
18,O=C(O)c1ccccc1SC1CC(=O)N(c2ccc3c(c2)OCO3)C1=O (stereo not given),19.9 µM (active)
19,O=c1oc2c3c(nn2c2ccccc12)CCCC3,inactive
20,N=C1S/C(=C\c2ccco2)C(=O)N1c1nccs1,0.396 µM (active)

row,SMILES,Potency
1,COc1ccc(OC)c(/C=C2\SC(=S)N(C(C(=O)O)c3ccccc3)C2=O)c1 (stereo not given),inactive
2,Oc1ccc(COCc2ccccc2)c2cccnc12,2.5 µM (active)
3,CNc1cc(C(F)(F)F)nc(-c2ccccn2)n1,8.88 µM (active)
4,CC1Oc2ccccc2N(CC(=O)NCCN2CCOCC2)C1=O (stereo not given),inactive
5,COC(=O)Cn1c(CN2CCN(c3ccc(F)cc3)CC2)nc2c1c(=O)n(C)c(=O)n2C,3.15 µM (active)
6,COc1cc(C2c3cc4c(cc3C(OC3OC5COC(c6cccs6)OC5C(O)C3O)C3COC(=O)C23)OCO4)cc(OC)c1O (stereo not given),25 µM (active)
7,CCC(C)[C@H](NC(=O)NCc1ccco1)C(=O)O (stereo not given in full),inactive
8,COC(=O)Cn1c(CN2CCc3ccccc3C2)nc2c1c(=O)n(C)c(=O)n2C,6.28 µM (active)
9,COc1ccc(C(=O)Nc2scc(-c3ccc(Cl)cc3Cl)c2C(N)=O)cc1,inactive
10,CN1CCN(CCC(=O)Nc2cccc(F)c2)CC1,inactive
11,Cc1nnc(SCC(=O)Nc2ccc(S(=O)(=O)Nc3ccc(Cl)nn3)cc2)s1,inactive
12,COc1ccc2oc(=O)c(C(=O)Nc3ccccc3C)cc2c1,7.91 µM (active)
13,Cc1ccccc1C(=O)OC1OC(=O)C(Cl)=C1Nc1ccccc1 (stereo not given),inactive
14,Oc1ccccc1-c1cc(-c2ccc3c(c2)OCCO3)n[nH]1,19.9 µM (active)
15,Cc1nc2c(-c3ccc(F)cc3)cnn2c(N)c1-c1ccccc1,0.281 µM (active)
16,CC(C)(C)S(=O)(=O)c1cnc2c(-c3ccc(F)cc3)cnn2c1N,12.5 µM (active)
17,Cc1nc2c(-c3ccccc3)cnn2c(N)c1-c1ccccc1,11.2 µM (active)
18,O=C(CCCN1C(=O)/C(=C/c2ccccc2Cl)SC1=S)NNC(=O)c1ccc(Cl)cc1Cl,4.45 µM (active)
19,CCCCc1nnc(NC(=O)CS(=O)(=O)Cc2ccccc2)s1,inactive
20,Cn1nccc1C(=O)NC1CCCc2c1cnn2-c1ccc(F)cc1F (stereo not given),1.58 µM (active)

# Source: PubChem BioAssay AID2763 (National Center for Advancing Translational Sciences (NCATS), 2010)
